PNC assembly inh: High Content Assay for Compounds that inhibit the Assembly of the Perinucleolar Compartment. hit rate 3.1% among 140,000. activity change (PNC), negative = inhibition, % at 10 µM. PC3M PTB-GFP, PNC prevalence imaging, 16 h; hits give low values. AID 2417, 2010;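 active = readout at or below -70, meaning at least 70% loss of cells showing the perinucleolar compartment, a nuclear body marking cancer cells; inconclusive = readout between -30 and a set limit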;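 also: plate controls were DMSO wells for no effect and camptothecin positive control wells for full effect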
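Read-out is percentage of cells bearing a perinucleolar compartment, from automated 20x imaging of fixed, Hoechst-stained PC3M PTB-GFP cells. Cells were seeded 4 h, then exposed 16 h to compound (23 nl of library stock) in duplicate plates.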
HPGD block: qHTS Assay for Inhibitors of HPGD (15-Hydroxyprostaglandin Dehydrogenase); 15-hydroxyprostaglandin dehydrogenase [NAD(+)] (Homo sapiens), P15428; purified HPGD, NADH fluorescence kinetic, PGE2 substrate; Potency, µM, inactives show top-dose activity change, negative = inhibition, hits mostly inhibitors; hit rate 4.3% among 150,000; AID 894, 2007; also: potency is read from the fitted curve at half-maximal effect
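NADH formation kinetics: reaction with 30 uM PGE2 and 1 mM NAD+ (final), 20 nM enzyme, Tris-HCl pH 8 with Tween 20, after 15 min compound preincubation at room temperature. Fluorescence change, last versus first of five reads.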
12-hLO inh: qHTS Assay for Inhibitors of 12-hLO (12-human lipoxygenase). purified 12-hLO, xylenol orange hydroperoxide absorbance. Potency, µM (doses to about 57.1 µM), for inactives: at the highest dose activity change, negative = inhibition, hits mostly inhibitors. hit rate 0.12% among 150,000; active = well fitted inhibition curve with a large enough effect; inconclusive = small, poorly fitted or top-dose-only effect; also: potency is read from the fitted curve at half-maximal effect; nearly all actives have a fitted effect of over 55% in size
Target sequence (P18054 whole entry, looked up): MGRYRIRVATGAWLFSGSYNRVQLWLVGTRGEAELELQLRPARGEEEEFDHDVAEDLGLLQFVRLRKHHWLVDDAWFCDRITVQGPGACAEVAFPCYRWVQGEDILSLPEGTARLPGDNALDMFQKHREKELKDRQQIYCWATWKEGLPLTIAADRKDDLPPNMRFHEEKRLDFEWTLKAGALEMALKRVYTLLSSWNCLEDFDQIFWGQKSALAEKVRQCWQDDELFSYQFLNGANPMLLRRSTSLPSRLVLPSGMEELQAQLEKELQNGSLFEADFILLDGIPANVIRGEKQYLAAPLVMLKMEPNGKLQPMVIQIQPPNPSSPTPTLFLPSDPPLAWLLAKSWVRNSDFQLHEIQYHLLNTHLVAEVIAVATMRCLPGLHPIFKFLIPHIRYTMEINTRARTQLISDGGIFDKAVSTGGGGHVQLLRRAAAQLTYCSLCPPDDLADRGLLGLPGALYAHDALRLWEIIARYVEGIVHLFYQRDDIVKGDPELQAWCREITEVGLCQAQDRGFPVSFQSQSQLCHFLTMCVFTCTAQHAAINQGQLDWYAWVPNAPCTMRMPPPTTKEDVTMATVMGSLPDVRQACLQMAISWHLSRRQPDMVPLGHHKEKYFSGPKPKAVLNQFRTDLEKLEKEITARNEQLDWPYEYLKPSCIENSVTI
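Hydroperoxide formation by human 12-lipoxygenase from 40 uM arachidonic acid was followed colorimetrically via ferric-xylenol orange complex, using the 573/405 nm absorbance ratio. Enzyme concentration was 150 nM, with 30 min reaction at room temperature.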
ALDH1A1 inh: qHTS Assay for Inhibitors of Aldehyde Dehydrogenase 1 (ALDH1A1); Aldehyde dehydrogenase 1A1 (Homo sapiens), P00352; Purified ALDH1A1, NADH fluorescence, propionaldehyde substrate; Potency, µM (titrated, usually from 75.3 µM), inactives show top-dose activity, negative = inhibition, most hits filed as inhibitors; hit rate 7.3% among 220,000;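 also: potency is read from the fitted curve at half-maximal effect; plate controls were no enzyme wells and a reference inhibitor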
Lamin A splicing: qHTS Assay for Modulators of Lamin A Splicing | Potency, µM (titrated, usually from 46.1 µM), inactives show at the top dose ratio change, negative = inhibition, hits mostly inhibitors | HeLa LMNA splicing GFP/RFP minigene ratio, 48 h | hit rate 0.01% among 200,000; active = well fitted inhibition curve with a large enough effect in the signal ratio, with a control signal flat, not every such curve was filed as active; inconclusive = small, poorly fitted or top-dose-only effect, or effect the other way, or a change in a side signal; the % refers to the signal ratio; also: potency is read from the fitted curve at half-maximal effect
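S3 HeLa cells stably expressing lamin A-EGFP splicing minigene plus DsRed2, 600 cells/well, 48 h compound exposure at 37C. Laser-scanning cytometry; analysed as GFP (500-530 nm)/RFP (575-640 nm) total intensity ratio; 0.5% DMSO vehicle.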
Starred values were filed as active, the others as inactive; ? = inconclusive; / = no result given; [ ] = remark or other dose. In the library only some 10% were active in any assay of this set; here they are far more common. Unless noted, calls follow the shape of the dose curve; as a rule, active = well fitted inhibition curve with a large enough effect (not every such curve was filed as active); inconclusive = small, poorly fitted or top-dose-only effect, or another doubt; inactive = no such curve, though single readings can be large or run the other way. Unless noted, % is scaled to controls: 0 for no effect and ±100 for the full control effect.

SMILES	PNC assembly inh	HPGD block	12-hLO inh	ALDH1A1 inh	Lamin A splicing
N#Cc1ccccc1-c1ccc2ncnc(NC3CC3)c2c1	/	/	/	-9%	?
S=C(N/N=C/c1cccs1)NC1CC2CCC1C2 (stereo unspecified)	/	/	/	18µM*	/
Cc1nnc(NC(=O)Cc2cccs2)s1	-3	-2%	7%	-2%	-2%
COc1ccc(CNC(=O)C/C(C)=N/NC(=O)COc2ccc(C)cc2Br)cc1	/	/	/	10µM*	0%[46 µM]
Cc1cc(C)c2nc(N3CCC(C(=O)N4CCN(C(=O)c5ccco5)CC4)CC3)sc2c1	7	-14%	-2%	13µM*	-23%
CCCCC(=O)NCc1ccc2c(c1)cc(C)n2C	-10	1.1µM*	1%	-5%	11%
Cc1onc(-c2c(F)cccc2Cl)c1C(=O)N1CCN(c2ncccn2)CC1	/	/	/	7%	?
CC12C=C(/C=C/c3ccc(Br)cc3)C(C)(C1)[C@H](c1ccc(Br)cc1)CC2=O (stereo partly specified)	/	-4%	/	2%	/
COc1ccccc1NC(=O)c1ccc(NS(=O)(=O)c2ccc(F)c(F)c2F)cc1	-121*	-16%	-5%	?	?
COc1ccc(N(Cc2nnc3n2CCCCC3)C(=O)Nc2cccc(C)c2)cc1Cl	/	/	/	/	18%[46 µM]
COc1ccc(CNC(=O)c2cnn3c(C)c(Cc4ccc(F)cc4)c(C)nc23)cc1	/	/	/	/	-6%[46 µM]
CCCn1c(C)nc2c(NCCN(C)C)nc(C)nc21	/	-19%	-3%	1%	/
CC1(C)CC2CC(C)(CN2C(=O)c2ccc([N+](=O)[O-])cc2[N+](=O)[O-])C1 (stereo unspecified)	/	/	/	7%	/
Cc1ccc(S(=O)(=O)N2CCCc3cc(NC(=O)c4cccc(Cl)c4)ccc32)cc1	/	/	/	/	13%[46 µM]
Cc1c(Cl)ccc2sc(N3CCN(C(=O)c4ccco4)CC3)nc12	/	/	/	/	7%[46 µM]
CCC(Oc1ccccc1)C(=O)Nc1nnc(S(=O)(=O)N2CCCC2)s1 (stereo unspecified)	/	/	/	/	-5%[46 µM]
COc1cc(OC)c(C2=NOC(C(=O)N3CCc4ccccc4C3)C2)cc1Cl (stereo unspecified)	7	11µM*	-1%	-12%	1%
CSC1=N/C(=C\c2ccc(Cl)cc2)C(=O)N1N(C)C	/	/	/	5%	/
COc1ccccc1OCCC(=O)NCc1ccc2c(c1)OCO2	/	/	/	4%	/
CCn1c(CCC(=O)Nc2nc3c(s2)CCCC3)nc2cc(S(=O)(=O)N(C)C)ccc21	-4	-7%	-1%	16µM*	-8%
O=C(O)[C@@H](O)c1ccc(F)cc1	/	-4%	-7%[11.4 µM]	1%[13.5 µM]	/
O=c1cc(-c2ccccc2)oc2cc(O)cc(O)c12	/	-22%	-14%	8.9µM*	?
CCCC(=O)Nc1ccc(NC(=O)c2cccc(OC)c2)nc1	-18	4%	-6%	4%	1%
CCN1CCC2(CC1)N=C(c1ccc(F)cc1)C(=S)N2C(=O)c1ccc(C(C)(C)C)cc1	23	/	-2%	28µM*	?
Cc1cccc(C(CC(=O)N2CCCC2)c2ccccc2)c1O (stereo unspecified)	37	11µM*	0%	-1%	2%
SMILES	PNC assembly inh	HPGD block	12-hLO inh	ALDH1A1 inh	Lamin A splicing
COc1cccc(Cc2nc3ccccc3nc2SCC(=O)N2CCCc3ccccc32)c1	/	/	/	/	-3%[46 µM]
Cn1cc(-c2cc3n(n2)CCC(=O)N3CCCC(=O)Nc2ccc(F)cc2F)c2ccccc21	/	/	/	/	22%[46 µM]
COC(=O)[C@H](Cc1ccccc1)NC(=O)O[C@@H]1C(=O)c2ccc(OC)cc2O[C@H]1c1ccc2c(c1)OCO2	/	-9%	/	5%	/
COC(=O)c1ccc(NS(=O)(=O)c2cc(C)ccc2OC)cc1	4	?	-6%	1%	?
COC(=O)c1c(NC(=O)CSc2ncnc3[nH]ncc23)sc2c1CCC2	/	/	/	14µM*	/
CCOc1ccc2c(O)csc2c1	1	-16%	-8%	25µM*	1%
O=C(CSc1nccn1-c1ncc(C(F)(F)F)cc1Cl)c1ccc(Cl)cc1	15	-11%	-5%	-8%	2%
O=C(OCC(=O)N1CCN(S(=O)(=O)c2ccccc2)CC1)c1ccc([N+](=O)[O-])o1	/	/	/	20µM*	10%[46 µM]
O=C(C1CCN(S(=O)(=O)c2cccc3cccnc23)CC1)N1CCc2ccccc21	34	-7%	-1%	?	8%[0.0737 µM]
O=C(NNC(=S)Nc1ccc(Cl)cc1)c1cccs1	/	/	/	11µM*	/
Cc1ccc(S(=O)(=O)N(C)Cc2ccc(C(=O)NN=C(CC(C)C)CC(C)C)cc2)cc1	4	-13%	0%	7.1µM*	?
O=C1c2ccccc2C(=O)c2c1ccc(O)c2O	/	28µM*	?	?	?
Cc1ccc(S(=O)(=O)Cc2ccc(C(=O)N3CCCC3)o2)cc1	-87*	2%	-1%	-13%	-2%
O=C(CCN1CCCCC1)c1ccccc1	21	-21%	10%	1.1µM*	-3%
O=C(NCc1ccccn1)c1ccc(NC(=O)c2ccco2)cc1	?	14µM*	1%	?	7%
Cc1nn2c(COc3ccc(NC(=O)c4ccccc4Cl)cc3)nnc2c2ccccc12	14	14µM*	-3%	5%	17%
CCCCOc1ccc(N2C(=O)CC(NCCc3ccc(S(N)(=O)=O)cc3)C2=O)cc1 (stereo unspecified)	-82*	-13%	2%	?	3%
COc1ccc(S(=O)(=O)n2nc(C)c(S(=O)(=O)N3CCC(C)CC3)c2C)cc1C	/	/	/	/	6%[46 µM]
COc1cc2cc(CN(Cc3cccs3)C(=S)Nc3ccc(C)cc3)c(=O)[nH]c2cc1OC	-24	?	5%	?	?
CN1CCO[C@H](c2ccccc2)c2ccccc2C1	/	0%	-1%[25.6 µM]	10%[20.9 µM]	?
CCOC(=O)c1oc2ccccc2c1CN1CCN(C(=O)c2ccccc2)CC1	-109*	0%	-4%	20µM*	?
COC(=O)C(C(=O)Nc1ccc(OC)cc1)C1CCCCCC1 (stereo unspecified)	-81*	-8%	-7%	?	-19%
C=CCn1c2ccccc2c2nnc(SCC(=O)Nc3c(C)n(C)n(-c4ccccc4)c3=O)nc21	-19	-7%	-5%	-9%	?
Cc1cc(=O)n(CC=C(Cl)Cl)c2ccccc12	?	7.9µM*	-6%	?	21%
COc1ccc(OCCSc2nnnn2C2CCCCC2)cc1	?	-15%	-3%	22µM*	-8%

Assay outcomes: PubChem, National Center for Advancing Translational Sciences (NCATS)
